Source: PubChem
IkB sig inh: IkB Signaling; ABC-DLBCL IkBa-CBG/CBR dual luciferase ratio, 4 h; response scale: scaled: untreated 0%, proteasome inhibitor 100%; Potency, µM (highest dose often 57.1 µM); 110,000 tested, 0.04% active; AID 445, 2006; active = well fitted curve in the direction sought with a large enough effect in the signal ratio, not every such curve was filed as active; inconclusive = small, poorly fitted or top-dose-only effect, or a change in a side signal; the % refers to the signal ratio;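 also: the direction sought is a rising ratio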
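In this assay, an IκBα–CBG68 fusion accumulates when IKK-driven degradation is blocked; native CBR normalizes for cell number. OCI-Ly3 cells were treated 4 h with compound and doxycycline, then green and red light read after Chroma-Glo addition.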
IMPase cell inh: qHTS Assay for Identifying the Cell-Membrane Permeable IMPase Inhibitors. Inositol monophosphatase 1 (Rattus norvegicus), P97697. inhibition (IP1 accumulation), % at 46.1 µM. CHO-M1 cells, IP1 accumulation, HTRF TR-FRET ratio. 120,000 tested, under 10 active; active = well fitted curve in the direction sought with a large enough effect in the signal ratio, not every such curve was filed as active; inconclusive = small, poorly fitted or top-dose-only effect, or a change in a side signal; inactive = no such curve, though single readings can be large or run the other way; the % refers to the signal ratio;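 also: cells stimulated with carbachol in lithium chloride buffer; higher means more IMPase inhibition seen as more IP1 and lower FRET ratio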
Target sequence (P97697 whole entry, looked up): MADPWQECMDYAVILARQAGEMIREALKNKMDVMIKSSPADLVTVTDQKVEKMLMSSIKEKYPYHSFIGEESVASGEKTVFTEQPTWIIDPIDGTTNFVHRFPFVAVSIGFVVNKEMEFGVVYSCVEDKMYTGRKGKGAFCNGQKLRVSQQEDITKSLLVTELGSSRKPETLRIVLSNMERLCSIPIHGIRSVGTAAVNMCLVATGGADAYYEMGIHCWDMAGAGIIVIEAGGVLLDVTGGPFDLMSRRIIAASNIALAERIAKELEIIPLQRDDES
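Elevated IP1 in lysates lowers TR-FRET signal (665/620 ratio and 620 channel reported). Cells were CHO-M1, given carbachol (50 uM as added) plus 50mM LiCl, pH 7.4, 30 min, 37C; compounds titrated up to 46 uM; AC50 by Hill equation.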
p53ts 39C kill: qHTS Screen for Compounds that Selectively Target Cancer Cells with p53 Mutations: Cytotoxicity of p53ts Cells at the Nonpermissive Temperature; 130,000 tested, 1.5% active; H1299-p53A138V viability at 39C, ATP luminescence, 24 h; Potency, µM (doses to about 46.1 µM), usual class: cytotoxic; also: nearly all actives have a fitted effect of over 55% in size
p53ts 32C kill: qHTS Screen for Compounds that Selectively Target Cancer Cells with p53 Mutations: Cytotoxicity of p53ts Cells at the Permissive Temperature; H1299-p53A138V at 32C, ATP luminescence viability, 24 h; Potency, µM (doses to about 46.1 µM), most hits filed as cytotoxic; 130,000 tested, 0.93% active; AID 924, 2007; also: nearly all actives have a fitted effect of over 55% in size
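ATP-content luminescence (ATPlite) read-out after 24 h compound exposure at 32C in H1299-p53A138V cells (600/well). Tested up to 46 uM. Normalized to DMSO (0%) and 100 uM tamoxifen (100% killing); Hill-fit AC50.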
Luciferase inh: qHTS Assay for Inhibitors of Firefly Luciferase; Potency, µM (highest dose often 57.1 µM), hits mostly inhibitors; AID 411, 2009; 72,000 tested, 2.2% active; purified firefly luciferase, luminescence, 8 min; also: nearly all actives have a fitted effect of over 40% in size
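Here, luciferase activity is measured as luminescence following an 8 min room-temperature reaction at 10 uM ATP, pH 7.2. Every library sample is titrated.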
Hsp90 Hop PPI: qHTS Assay for Disrupters of an Hsp90 Co-Chaperone Interaction | Potency, µM (doses to about 57 µM) | AID 595, 2007 | AlphaScreen TPR2A-His6 binding biotin-Hsp90 C-terminal peptide | Hsp90 C-terminal peptide / TPR2A (Hop) interaction, human | 71,000 tested, 0.44% active; active = well fitted curve in either direction with a large enough effect; inconclusive = small, poorly fitted or top-dose-only effect, or another doubt
Each line names hits and unclear results; the compound was inactive in the other large screens. This excerpt belongs to a sample that is enriched for hits. Unless noted, calls follow the shape of the dose curve; as a rule, active = well fitted curve in the direction sought with a large enough effect; inconclusive = small, poorly fitted or top-dose-only effect, or another doubt; inactive = no such curve, though single readings can be large; an effect the other way counts as inactive or inconclusive.

Cc1cc(C)c(NC(=O)c2sc3nc(C)cc(C)c3c2NC(=O)c2ccccc2)c(C)c1	none (no result: IMPase cell inh, Luciferase inh, Hsp90 Hop PPI)
COc1ccc(NC(=O)c2ccco2)cc1NC(=O)c1cccc(C)c1OC	none (no result: Luciferase inh, Hsp90 Hop PPI)
Nn1c(-c2cccs2)nc2sc3c(c2c1=O)CCCC3	IkB sig inh inconclusive, p53ts 39C kill inconclusive, p53ts 32C kill 10µM, Luciferase inh 16µM, Hsp90 Hop PPI inconclusive
CCN1CCN(Cc2ccc(NC(=O)Nc3ccc(OC)cc3)cc2)CC1	none
CCc1ccccc1NC(=O)CN(C)C(=O)Cn1ncc(Cl)c(Cl)c1=O	p53ts 39C kill 3.2µM, p53ts 32C kill 3.5µM (no result: IkB sig inh, Luciferase inh, Hsp90 Hop PPI)
c1ccc(-n2nnc3c(N4CCOCC4)ncnc32)cc1	IkB sig inh inconclusive, p53ts 39C kill 13µM, p53ts 32C kill 13µM, Luciferase inh 5µM
c1ccc(COc2ccc(OCCOCCn3cncn3)cc2)cc1	IkB sig inh inconclusive, p53ts 39C kill inconclusive, p53ts 32C kill inconclusive, Luciferase inh 16µM
COC(=O)c1cc(=O)n(CCc2ccc(OC)cc2)c(=Nc2ccc(F)c(Cl)c2)s1	none (no result: IkB sig inh, p53ts 39C kill, p53ts 32C kill, Luciferase inh, Hsp90 Hop PPI)
CCC(C)NC(=O)CSc1nc2n[nH]c(C)c2c(=N)n1-c1cc(Cl)ccc1C (stereo not given)	IkB sig inh inconclusive, p53ts 39C kill 13µM, p53ts 32C kill inconclusive (no result: IMPase cell inh, Luciferase inh, Hsp90 Hop PPI)
Clc1ccccc1OCc1nc(-c2ccccn2)no1	IkB sig inh inconclusive, p53ts 39C kill inconclusive, p53ts 32C kill inconclusive, Luciferase inh 10µM
CN(Cc1ccccc1)c1ncnc2c1cnn2-c1ccccc1	p53ts 39C kill inconclusive, p53ts 32C kill inconclusive, Luciferase inh 13µM, Hsp90 Hop PPI inconclusive
Cc1cccc(OC(=O)CSc2nnc(-c3ccc4c(c3)OCO4)o2)c1C	none (no result: IMPase cell inh, Luciferase inh, Hsp90 Hop PPI)
c1ccc(CNc2ncnc3c2cnn3-c2ccccc2)cc1	none
Cc1cc(C)c(S(=O)(=O)NCc2csc(-c3ccccc3)n2)c(C)c1	IkB sig inh inconclusive (no result: IMPase cell inh, Luciferase inh, Hsp90 Hop PPI)
Cc1ccc(-c2nnc(Nc3ccccc3)o2)cc1	IkB sig inh inconclusive, p53ts 39C kill 3.2µM, p53ts 32C kill 3.2µM, Luciferase inh 0.63µM
CCc1ccc(NC(=O)CSc2nc3n[nH]c(C)c3c(=N)n2-c2ccc(C)cc2)cc1	p53ts 39C kill 20µM, p53ts 32C kill inconclusive (no result: IMPase cell inh, Luciferase inh, Hsp90 Hop PPI)
COc1ccccc1C[C@@H](Cc1nc2ccccc2[nH]1)c1nc2ccccc2[nH]1	none (no result: IMPase cell inh, p53ts 39C kill, p53ts 32C kill)
Cc1ccc(-n2ncc3c(NCCCOC(C)C)ncnc32)c(C)c1	none (no result: IkB sig inh, p53ts 39C kill, p53ts 32C kill, Hsp90 Hop PPI)
Cc1ccccc1CCNC(=O)c1ccc2c(c1)nc1n2CCCCC1	IkB sig inh inconclusive, p53ts 39C kill 1µM, p53ts 32C kill 1.6µM (no result: IMPase cell inh, Luciferase inh, Hsp90 Hop PPI)
Cc1cc(C)c(Cn2c(=O)n(CCCC(=O)NCc3ccc4c(c3)OCO4)c(=O)c3sccc32)c(C)c1	IkB sig inh inconclusive, p53ts 39C kill inconclusive (no result: IMPase cell inh, Luciferase inh, Hsp90 Hop PPI)
COc1cc2ccccc2cc1C(=O)Nc1ccc2oc(-c3ccc(Cl)cc3)nc2c1	IMPase cell inh inconclusive, p53ts 39C kill 7.9µM (no result: Luciferase inh, Hsp90 Hop PPI)
COc1ccc(S(=O)(=O)Nc2cccc(-c3ccc(N4CCC(C)CC4)nn3)c2)c(OC)c1	IkB sig inh inconclusive, p53ts 39C kill 15.8µM, p53ts 32C kill 10µM (no result: IMPase cell inh, Luciferase inh, Hsp90 Hop PPI)
Clc1ccccc1OCc1nc(-c2ccc(Br)o2)no1	none (no result: IkB sig inh, p53ts 39C kill, p53ts 32C kill, Luciferase inh, Hsp90 Hop PPI)
CC1=C(C(=O)Nc2ccccc2)C(c2cc(Br)ccc2F)n2ncc(C(=O)Nc3ccccc3)c2N1 (stereo not given)	IkB sig inh inconclusive (no result: IMPase cell inh, Luciferase inh, Hsp90 Hop PPI)
COc1cccc(NC(=S)N/N=C2/CCCCc3ccccc32)c1	p53ts 39C kill 22µM, p53ts 32C kill inconclusive (no result: IkB sig inh, Luciferase inh, Hsp90 Hop PPI)
CC(C)[C@@H]1NC(=O)[C@H](CCCCN)NC(=O)[C@H](Cc2c[nH]c3ccccc23)NC(=O)[C@H](Cc2ccc(O)cc2)NC(=O)[C@H](C)N(C)C(=O)[C@H](Cc2ccccc2)NC1=O	none
CCn1c(=O)cc(C(=O)OC)sc1=Nc1ccc(F)c(F)c1	IkB sig inh inconclusive, p53ts 32C kill 20µM
